# Source: PubChem BioAssay (NCI)
# This is part of a sample that, as a whole, favours compounds with a hit. Of some 83,000 tested, about 20% had one in any assay.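 For each line, cells grew in 96-well plates with the test compound present at a single concentration for 48 hours.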 Values without a mark were called inactive. Active and inactive are the calls of the source. The calls were made as follows: active = growth percent below 10; inactive = the rest.
# Assays:
# Test in all cases: NCI-60 one-dose screen, 48 h (100 = growth as untreated, 0 = no growth, -100 = all killed)
# HCT-15 colon = settings: 10 µM unless noted
# HT29 colon = settings: 10 µM unless noted
# SNB-75 CNS = settings: 10 µM unless noted
# SNB-19 CNS = settings: 10 µM unless noted
# U251 CNS = settings: 10 µM unless noted
# PC-3 prostate = settings: 10 µM unless noted
# SK-MEL-5 melanoma = settings: 10 µM unless noted
# UACC-62 melanoma = settings: 10 µM unless noted
# LOX IMVI melanoma = settings: 10 µM
# SK-MEL-28 melanoma = settings: 10 µM unless noted
# SK-MEL-2 melanoma = settings: 10 µM unless noted
# EKVX NSCLC = settings: 10 µM unless noted
# SN12C renal = settings: 10 µM unless noted
# UO-31 renal = settings: 10 µM unless noted
# TK-10 renal = settings: 10 µM unless noted
# ACHN renal = settings: 10 µM unless noted
# CAKI-1 renal = settings: 10 µM unless noted
# A498 renal = settings: 10 µM unless noted
# CCRF-CEM leukemia = settings: 10 µM unless noted
# MOLT-4 leukemia = settings: 10 µM unless noted
Compound,growth (HCT-15 colon),growth (HT29 colon),growth (SNB-75 CNS),growth (SNB-19 CNS),growth (U251 CNS),growth (PC-3 prostate),growth (SK-MEL-5 melanoma),growth (UACC-62 melanoma),growth (LOX IMVI melanoma),growth (SK-MEL-28 melanoma),growth (SK-MEL-2 melanoma),growth (EKVX NSCLC),growth (SN12C renal),growth (UO-31 renal),growth (TK-10 renal),growth (ACHN renal),growth (CAKI-1 renal),growth (A498 renal),growth (CCRF-CEM leukemia),growth (MOLT-4 leukemia)
C#CCOc1ccc(/C=N/Nc2nc(-c3cc4cc(OC)ccc4oc3=O)cs2)cc1OC,60.5%,29.2%,102%,75.3%,38.5%,20.8%,39.2%,54.4%,22.8%,18.9%,55.2%,43.5%,42.3%,87.7%,89.5%,40.2%,39.2%,78.7%,66.3%,63.9%
CC1(C)CC[C@]2(C(=O)O)CC[C@]3(C)C(=CCC4[C@@]5(C)C[C@@H](O)[C@@H]6OC(c7ccco7)OC[C@@]6(C)C5CC[C@]43C)C2C1 (stereo not given in full),20.7%,21.3%,72.2%,28.4%,16.8%,20.8%,-33.2% (active),-7.05% (active),22.9%,24.9%,-23.4% (active),22.8%,20%,22.7%,29.2%,7.44% (active),33.1%,62.4%,21.7%,21%
COc1ccc(/C=C/c2nc3ccccc3n3c(-c4ccc(Cl)cc4)nnc23)cc1,93.3%,102%,61.2%,94.7%,87.5%,77.1%,98.6%,81.3%,88.5%,104%,99.8%,88.7%,91.7%,66.4%,106%,93.5%,72.2%,85.3%,78.1%,72.6%
COc1cc(-c2nc3ccc(C)cc3[nH]2)ccc1OCc1nnc(-c2ccc(Br)cc2)o1,19.2%,-53.7% (active),85.7%,57.7%,5.13% (active),27.9%,20.2%,19.9%,77.1%,27.1%,83%,42.7%,36.2%,43%,33.2%,55.9%,44.6%,89.3%,26.4%,25%
Cc1ccc(/C=C/c2n(Cc3ccc4ccccc4c3)c3ccccc3[n+]2Cc2ccc3ccccc3c2)cc1,-86.2% (active),-50.4% (active),-88.3% (active),-58.5% (active),-42.1% (active),-88.3% (active),-100% (active),-63.6% (active),-87.9% (active),-92.3% (active),-97.7% (active),-95.7% (active),-56.1% (active),-96% (active),-80% (active),-96.1% (active),-94.6% (active),-82.5% (active),-66.1% (active),-25.9% (active)
COc1cc2c3c(n(CCCN4CCC[C@@H]4CO)c(=O)c2cc1OC)-c1cc2c(cc1C3=O)OCO2,-90.9% (active),-95.2% (active),-83.4% (active),-90.1% (active),-95.1% (active),-17.8% (active),-90.8% (active),11.7%,-98.7% (active),-92.1% (active),120%,-70.6% (active),-91.7% (active),-92.5% (active),91.4%,-100% (active),-94.6% (active),93.8%,6.04% (active),5.36% (active)
CCS(=O)(=O)N1CCCC(C(=O)Nc2nc3ccc(NC(=O)c4ccc(F)c(OC)c4F)cc3s2)C1 (stereo not given),51%,69.2%,62.5%,78.9%,65.9%,50.6%,-7.02% (active),58.2%,67.6%,78.6%,61.1%,46.8%,83.7%,54.5%,83.8%,63.5%,57.6%,87.9%,29.5%,9.19% (active)
